# Only some compounds are listed: those with a hit (about 1.2% of all), similar ones and a draw of the others.
# Anesthetic bind = candidate novel general anesthetic via apoferritin binding; apoferritin/1-aminoanthracene competitive binding, fluorescence; P02791; Potency, µM (highest dose often 77.5 µM), inactives show at the top dose activity change, negative = displacement, hits mostly inhibitors; 350,000 compounds, 0.074% hits; further: potency means the concentration at half of the fitted maximal effect; on the % scale 0 is the no-effect control and ±100 the full control effect; nearly all actives have a fitted effect of over 20% in size
#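 10 uM apoferritin + 50% sat. 1-AMA, PBS; cpd 10 min RT; Ex380/Em535 endpoint; normalized to free probe vs complex; 4-param Hill fit; propofol titration as pos. ctrl.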
# mIDH1 inhibitor = blocks human mutant IDH1 R132H enzyme | IDH1-R132H enzyme, NADPH consumption, diaphorase/resazurin fluorescence | Potency, µM (top dose mostly 76.6 µM), without a hit: at the top dose activity change, negative = inhibition, actives largely listed as inhibitors | 390,000 compounds, 0.093% hits | AID 602179; further: potency means the concentration at half of the fitted maximal effect; on the % scale 0 is the no-effect control and ±100 the full control effect; nearly all actives have a fitted effect of over 65% in size
#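 IDH1-R132H (0.5 ug/mL) preincubated 30 min with compound, then NADPH (0.016 mM) and alpha-KG (2 mM) added; 80 min at RT, pH 7.5. Remaining NADPH coupled via diaphorase/resazurin to fluorescence (540/590 nm); concentration-response curves normalized to no-enzyme control.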
# KCNH2 3.1 block = blocks the human KCNH2 3.1 channel isoform; 340,000 compounds, 0.95% hits; activity change, % (tested at about 1.8 µM); U2OS KCNH2 3.1, thallium flux FluxOr; active compounds read low;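 active means maximum activity change below -70%; inconclusive means maximum activity change from -70% to -50%; inactive means maximum activity change above -50%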;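 further: thallium influx rate constant from kinetic fluorescence after stimulation buffer; on the % scale 0 is the no-effect control and ±100 the full control effect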
#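 Thallium flux read-out: FluxOr dye with Red40 quencher in HBSS/HEPES, 45 min at RT. Rate constants from kinetic reads were normalized to positive and negative DMSO controls. Cells: U2OS virally expressing the 3.1 isoform.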
# KCNH2 WT inh = blocks the wildtype human KCNH2 potassium channel | 340,000 compounds, 0.37% hits | AID 720551 | U2OS, BacMam KCNH2, thallium flux FluxOr; active compounds read low | activity change, % at 1.84 µM;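 active means maximum activity change below -70%; inconclusive means maximum activity change between -70% and -50%; inactive means maximum activity change above -50%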; further: on the % scale 0 is the no-effect control and ±100 the full control effect
# Target sequence (Q12809 whole entry, looked up): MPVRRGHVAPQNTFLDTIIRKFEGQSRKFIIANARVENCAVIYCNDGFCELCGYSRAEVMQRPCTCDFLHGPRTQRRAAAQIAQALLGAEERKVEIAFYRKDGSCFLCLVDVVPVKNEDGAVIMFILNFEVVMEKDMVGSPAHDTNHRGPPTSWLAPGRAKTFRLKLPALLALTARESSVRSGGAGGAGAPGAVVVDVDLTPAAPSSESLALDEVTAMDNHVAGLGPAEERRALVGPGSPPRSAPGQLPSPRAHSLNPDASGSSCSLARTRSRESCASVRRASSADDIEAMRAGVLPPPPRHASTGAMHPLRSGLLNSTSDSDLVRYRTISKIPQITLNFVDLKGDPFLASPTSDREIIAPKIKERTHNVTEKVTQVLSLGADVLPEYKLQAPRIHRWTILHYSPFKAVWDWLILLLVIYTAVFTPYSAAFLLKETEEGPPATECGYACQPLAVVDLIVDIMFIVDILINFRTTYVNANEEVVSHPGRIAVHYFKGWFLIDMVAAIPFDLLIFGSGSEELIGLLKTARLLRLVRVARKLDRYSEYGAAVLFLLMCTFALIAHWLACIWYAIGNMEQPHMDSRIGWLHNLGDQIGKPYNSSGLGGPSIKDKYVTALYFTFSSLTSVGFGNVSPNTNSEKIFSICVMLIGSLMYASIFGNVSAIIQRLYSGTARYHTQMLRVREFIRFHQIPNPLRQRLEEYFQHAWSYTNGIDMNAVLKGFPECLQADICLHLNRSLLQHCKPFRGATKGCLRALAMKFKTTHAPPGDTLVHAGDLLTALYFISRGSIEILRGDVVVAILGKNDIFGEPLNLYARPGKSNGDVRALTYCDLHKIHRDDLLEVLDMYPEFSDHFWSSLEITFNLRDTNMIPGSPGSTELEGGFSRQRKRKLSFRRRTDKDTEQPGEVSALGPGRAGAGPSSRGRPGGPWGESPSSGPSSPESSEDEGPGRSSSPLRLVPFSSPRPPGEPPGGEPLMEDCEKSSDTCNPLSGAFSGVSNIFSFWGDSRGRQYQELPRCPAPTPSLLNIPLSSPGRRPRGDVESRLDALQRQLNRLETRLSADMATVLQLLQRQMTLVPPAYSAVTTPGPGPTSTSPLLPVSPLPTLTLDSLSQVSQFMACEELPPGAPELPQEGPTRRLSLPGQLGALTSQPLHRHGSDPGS
#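 U2OS cells were transduced with wild-type KCNH2 virus (2.03 x 10^8 / mL) for 4 h at room temperature, then cultured overnight at 37 C. Thallium flux was read with FluxOr dye. Rate constants were normalized to DMSO controls.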
# ASM inhibitor = inhibitors of human secretory acid sphingomyelinase; placental ASM, HMU-PC fluorogenic substrate, 60 min; P17405; AID 504937; Potency, µM (doses to about 57.5 µM), for inactives: at the top dose activity change, negative = inhibition, actives largely listed as inhibitors; 340,000 compounds, 0.006% hits; further: potency means the concentration at half of the fitted maximal effect
#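 Fluorogenic HMU-PC substrate (9 uM final) is turned over by placental ASM in 60 min at 37 C after a 10 min compound preincubation. Reaction ended by alkaline stop (pH 10), with fluorescence read at 386/447 nm.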
# * = called active by the depositor; ? = inconclusive; . = no result given. Unless noted, the call rests on the fitted dose curve; in most records, active means well fitted inhibition curve with a large enough effect; inconclusive means small, poorly fitted or top-dose-only effect; inactive means no such curve, though single readings can be large or run the other way.
SMILES,Anesthetic bind,mIDH1 inhibitor,KCNH2 3.1 block,KCNH2 WT inh,ASM inhibitor
CCOc1ccc(NC(=O)Cn2cc(C(=O)c3ccc(CC)cc3)c(=O)c3ccc(C)nc32)cc1,-23%,-8%,.,.,.
Cc1ccc(/C=C2/C(=O)c3ccc(C(=O)O)cc3C2=O)o1,-6%,7%,3,-12,4%
COC(=O)c1sccc1NC(=O)c1c(-c2ccccc2)noc1C,-15%,-7%,-74*,0,0%
CCCN1CCN(CCCNC(=O)Cn2c(-c3cccs3)cc3cc(Cl)ccc32)CC1,-11%,-1%,.,.,.
c1ccc2c(C3=NNC(=NC4CCCCC4)SC3)c[nH]c2c1,-15%,5%,-86*,4,0%
OCC1(CCOc2ccccc2)CCN(Cc2ccccc2OC(F)F)CC1,-10%,2%,-99*,5,2%
Cc1oc(-c2ccccc2Cl)nc1CS(=O)CC(=O)NC1CC1 (centres undefined),7%,15%,8,-261*,1%
COc1ccc(CN2CCC(N(CCc3ccccc3)Cc3ccccc3)CC2)c(OC)c1,-18%,6%,-107*,-72*,4%
COc1cc(/C=C/C(=O)OCC(=O)NC2CCS(=O)(=O)C2)ccc1OC(F)F (centres undefined),.,-19%,-167*,4,-2%
CCn1cc(CN2CCC(n3nccc3NC(=O)c3ccccc3OC)CC2)cn1,-3%,3%,-41,-2,6%
COCC(=O)N(C)[C@H]1C[C@H]2c3[nH]c4ccccc4c3CCN2C(=O)[C@H]1[C@H](C)O,.,8%,-1,-4,.
CC(=O)N1CCN(C(=O)C(Cc2ccccc2)NC(=O)c2ccccc2)CC1 (centres undefined),.,-14%,-5,8,1%
Cc1ccc(NC(=O)CSc2nnc(C)n3c2cc2sccc23)c(C)c1,-10%,0%,.,.,.
C[C@H](CO)N1C[C@H](C)[C@@H](CN(C)C(=O)Nc2ccccc2)Oc2ccc(NC(=O)Nc3ccc4c(c3)OCO4)cc2C1=O,.,2%,-120*,-17,-9%
COC(=O)c1ccc(COc2ccccc2/C=C(\C#N)C(=O)Nc2ccc(C)cc2)cc1,-9%,3%,-3,-2,-1%
Cc1ccc(S(=O)(=O)N2CCC(C(=O)NNC(=O)c3ccccc3)CC2)cc1,-2%,-5%,-115*,15,5%
Cc1cc(NC(=O)CN2CCC(n3nnc4cc(C(F)(F)F)ccc43)CC2)no1,-7%,10%,-24,12,4%
CS(=O)(=O)c1ccc2nc(NC(=O)c3ccc(Cn4cc(Br)cn4)o3)sc2c1,-12%,-3%,-95*,-6,-1%
Cc1ccc(NC(=O)C2CCN(C(=O)c3cnn(-c4ccccc4)c3-n3cccc3)CC2)cc1C,-19%,-9%,.,.,.
COc1ccc(C2CC(=O)N(CCCN(C)CCc3ccc(OC)c(OC)c3)C2)cc1 (centres undefined),-4%,-11%,-17,.,0%
Cc1ccc(NC(=O)Nc2ccno2)cc1,-6%,12%,-112*,1,-2%
Cc1cccc(-c2cc3nc(C)cc(N4CC(C)CC(C)C4)n3n2)c1 (centres undefined),-4%,3%,-120*,-2,-4%
CCc1ccc(C2C(C#N)=C(N)C(C#N)(C#N)C3=CCC(C(C)(C)C)CC32)cc1 (centres undefined),?,37µM*,5,1,2%
CCC(=O)N1CCc2cc(CNS(=O)(=O)c3cc(Cl)ccc3OC)ccc21,-13%,-16%,.,.,.
O=c1oc2ccccc2cc1-c1nc2c(s1)CCc1ccccc1-2,1%,13%,-28,-4,237%
COc1ccc(C(=O)Nc2oc(-c3ccccc3)c(-c3ccccc3)c2C#N)cc1,-5%,5%,-70*,0,-10%
Cc1ccc2nc(N3CCN(CCO)CC3)nc(-c3ccccc3)c2c1,77%,0%,-40,15,11%
Cc1ccc(-c2csc(NC(=O)c3ccc4c(=O)n5c(nc4c3)CCCCC5)n2)cc1,-7%,0%,-10,-77*,-15%
COc1ccc(C2Oc3cc(OC)cc(OC)c3CC2O)cc1 (centres undefined),-4%,.,.,.,.
